# Measured values from PubChem BioAssay AID1851 (National Center for Advancing Translational Sciences (NCATS), 2009).
# “And” between values parts separate entries of the source, which are not always exact repeats. Identical values can stand only once. Hit rate of the full screen: of about 16,000 compounds, about 5,700 (36%) were called active. Another 24% or so got no clear call; they are omitted. The list shows a part of the results. Unmarked numbers belong to inactive results. Calls follow the shape of the dose curve; as a rule, active = well fitted curve in the direction sought with a large enough effect; inconclusive = small, poorly fitted or top-dose-only effect, or effect the other way; inactive = no such curve, though single readings can be large or run the other way.
# Biological target: Cytochrome P450 1A2 (Homo sapiens) (UniProt P05177)
# Sequence (P05177 whole entry, looked up): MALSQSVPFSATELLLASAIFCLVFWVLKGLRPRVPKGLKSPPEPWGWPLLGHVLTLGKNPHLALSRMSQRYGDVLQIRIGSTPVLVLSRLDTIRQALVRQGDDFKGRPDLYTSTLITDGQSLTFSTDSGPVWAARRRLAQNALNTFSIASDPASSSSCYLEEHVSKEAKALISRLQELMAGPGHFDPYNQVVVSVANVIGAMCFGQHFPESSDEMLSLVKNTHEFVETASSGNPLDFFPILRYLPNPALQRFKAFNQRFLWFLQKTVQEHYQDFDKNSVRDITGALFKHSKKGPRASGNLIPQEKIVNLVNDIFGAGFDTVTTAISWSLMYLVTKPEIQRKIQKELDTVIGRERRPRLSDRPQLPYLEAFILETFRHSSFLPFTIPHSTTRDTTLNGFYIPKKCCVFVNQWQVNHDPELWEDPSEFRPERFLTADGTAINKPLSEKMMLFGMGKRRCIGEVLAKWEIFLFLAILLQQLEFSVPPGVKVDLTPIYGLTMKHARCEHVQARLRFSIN
# Test: Cytochrome panel assay with activity outcomes
# Settings: recombinant CYP, pro-luciferin dealkylation, luminescence, p450-cyp1a2; series mostly up to 57.1 µM
# % is scaled to controls: 0 for no effect and ±100 for the full control effect.
SMILES,AC50,"activity, negative = inhibition"
CCC(=O)O[C@@](Cc1ccccc1)(c1ccccc1)[C@@H](C)CN(C)C,inactive,
CC[n+]1c(/C=C/N(C)c2ccccc2)sc2ccc(Cl)cc21,4.47 µM (active),
CN(C)C=C1C(=O)N(C2CCCCC2)C(=O)N(C2CCCCC2)C1=O,inactive,
COc1ccc2c(c1)CN([C@H](C)[C@@H]1CC[C@@H]3[C@H]4CC[C@H]5C[C@@H](O)CC[C@@]5(C)[C@H]4CC[C@]31C)CO2,,-17.9% [at 2.29 µM]
CC[C@]1([C@H]2O[C@@H]([C@@H]3O[C@](O)(CO)[C@@H](C)C[C@H]3C)C[C@H]2C)CC[C@@H]([C@]2(C)CC[C@@]3(C[C@@H](O)[C@@H](C)[C@@H]([C@H](C)[C@H](OC)[C@H](C)C(=O)O)O3)O2)O1,inactive,
COc1ccccc1N1CCNCC1,inactive,
O=C1c2cc([N+](=O)[O-])ccc2-c2ccc3c4ccc5c6c(ccc(c7ccc1c2c73)c64)C(=O)c1cc([N+](=O)[O-])ccc1-5,0.794 µM (active),
CN1CCN(c2ccc([N+](=O)[O-])c(N/N=C3\CN4CCC3CC4)c2)CC1,inactive,
O=C1OC(=O)[C@@H]2[C@@H]1[C@@H]1CC[C@H]2O1,inactive,
N#C/C(=C\c1ccc(O)c(O)c1)C(N)=S,12.6 µM (active) and 6.31 µM (active),
COc1ccc2c(c1OC)C(=O)O[C@H]2[C@H]1c2cc3c(cc2CCN1C)OCO3,inactive,
CC1(C)N=C(N)N=C(N)N1c1cccc(C(=O)Nc2ccc(S(=O)(=O)F)cc2)c1,,-15.8% [at 11.4 µM]
CCOP(=O)(OCC)C(NC(=O)C(Cl)Cl)C(Cl)(Cl)Cl (stereo not given),inactive,
CC(=O)NBr,inactive,
CN1CCc2cc(O)cc3c2[C@H]1Cc1ccc(O)c(O)c1-3,12.6 µM (active),
C[N+]1(C)CCO[C@](O)(c2ccc(-c3ccc([C@]4(O)C[N+](C)(C)CCO4)cc3)cc2)C1,inactive,
C[N+]1([O-])[C@@H]2CC(OC(=O)[C@@H](CO)c3ccccc3)C[C@@H]1[C@H]1O[C@H]12 (stereo not given in full),inactive,
COc1ccc2[nH]cc(C3=CCNCC3)c2c1,0.251 µM (active),
NC[C@H](O)c1cc(O)c(O)cc1F,inactive,
COc1ccc(OC)c([C@H](O)[C@H](C)N)c1,inactive,
C=CCn1c(O)c(C(CC)=NC2CC2)c(=O)[nH]c1=O,0.708 µM (active),
CC[C@@]1(O)C(=O)OCc2c1cc1n(c2=O)Cc2cc3ccccc3nc2-1,2.51 µM (active),
COc1ccc(C[C@H]2c3cc(OC)c(OC)cc3CCN2C)cc1OC,inactive,
C/C(=N\OC(=O)NC(C)C)c1sc(-c2ccc(Cl)cc2)nc1C,1.12 µM (active),
COc1ccc(C(=O)NC2CC3CCCC(C2)N3CC(C)C)cc1OC (stereo not given),inactive,
CC(=NCc1ccco1)c1c(O)n(-c2ccccc2)c(=O)[nH]c1=O,22.4 µM (active),
c1ccc2c(c1)OC[C@@H](C1=NCCN1)O2,inactive,
CCCc1nc2ccccc2c(=O)n1-c1ccc(OC)cc1,12.6 µM (active),
CCc1cc2c(nc1CC)CCN(CC/C(C)=N/OC)C2,,-0.582% [at 11.4 µM]
CCOc1ccc2c(c1)C(C)=CC(C)(C)N2,5.01 µM (active),
